# Screening results (PubChem BioAssay)
# hgDAF12 agonist: hgDAF-12 agonism, primary luciferase screen | HEK293 GAL4-hgDAF12 UAS-luciferase reporter, agonist luminescence; normalized to butyrate control | activation, % at 6.8 µM | 370,000 compounds, 1.8% hits;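 active = activation above a cutoff set at the mean of all screened compounds plus 3 SD, cut at about 10% in these data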;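 note: 0% = DMSO wells and 100% = sodium butyrate wells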
# DAX1 inh-1: inhibitors of DAX1 repression of SF-1 activated StAR promoter; HEK293T StAR-luciferase reporter, SF-1/DAX-1 repression relief; inhibition, % at 6.8 µM; 370,000 compounds, 1.1% hits; AID 652010;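 active = inhibition above the mean over all tested compounds plus 3 SD, cut at about 3.6% in these data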;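 note: 0% = DAX-1 cells with DMSO and 100% = cells lacking DAX-1 with DMSO; higher inhibition means more luminescence from relief of DAX-1 repression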
# AHR activator: activates the human aryl hydrocarbon receptor | P35869 | AHR-responsive luciferase reporter cells, luminescence | activation, % at 5 µM | 320,000 compounds, 2.5% hits | AID 2796; in the data active = activation above about 47%;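 note: 0% = vehicle wells and 100% = reference agonist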
# DAX1 inh-2: inhibitors of human orphan nuclear receptor DAX1 (NR0B1) | P51843 | HEK293 Gal4-DAX1 luciferase reporter, luminescence | inhibition, % at 6.75 µM | 340,000 compounds, 0.99% hits | AID 504766;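 active = inhibition above the mean over all tested compounds plus 3 SD, cut at about 4.2% in these data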;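 note: 0% = DAX1-transfected cells with DMSO and 100% = empty-vector control cells with DMSO; inhibition shows as a rise in luminescence from relieved DAX1 repression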
# Target sequence (P51843 207-470 limits assumed): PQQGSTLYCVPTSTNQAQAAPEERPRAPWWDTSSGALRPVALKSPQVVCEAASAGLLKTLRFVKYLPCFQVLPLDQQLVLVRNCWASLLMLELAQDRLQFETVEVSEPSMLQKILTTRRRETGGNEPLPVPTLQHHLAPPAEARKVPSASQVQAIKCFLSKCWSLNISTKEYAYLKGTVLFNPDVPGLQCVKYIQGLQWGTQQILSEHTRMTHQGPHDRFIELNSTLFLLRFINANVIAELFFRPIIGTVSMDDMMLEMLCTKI
# hcDAF12 agonist: H. contortus DAF-12 activation, primary screen | HEK293 hcDAF-12 lit1-tk-luc reporter, luminescence; 0% DMSO, 100% Δ7-dafachronic acid | activation, % at 6.8 µM | 370,000 compounds, 1.4% hits | AID 652067;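 active = activation above the mean of all tested compounds plus 3 SD, cut at about 5.5% in these data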;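 note: 100% = response to 3 µM Δ7-dafachronic acid high control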
# ssDAF12 agonist: activators of S. stercoralis DAF-12 nuclear receptor. 370,000 compounds, 1% hits. activation, % at 6.8 µM. HEK293 ssDAF-12/GRIP1 lit1-tk-luc reporter, luminescence; % of 3 µM dafachronic acid response. AID 652126;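 active = activation above the mean over all tested compounds plus 3 SD, cut at about 0.9% in these data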;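 note: 0% = DMSO-only wells and 100% = 3 µM delta7-dafachronic acid wells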
# Active calls of the source: *; x = no result shown. This is a sample that favours compounds with a hit; in the whole collection about 5.7% have one here.
SMILES,hgDAF12 agonist,DAX1 inh-1,AHR activator,DAX1 inh-2,hcDAF12 agonist,ssDAF12 agonist
COc1ccc(Cl)cc1NC(=O)COC(C)=O,-0.3,0.2,1.0,0.1,-1.1,-1.5
CCCCN(C(=O)NC(=O)Nc1cc(C)ccc1C)S(C)(=O)=O,0.3,-0.1,1.9,-0.4,-1.0,-1.8
COC(=O)C1=C(C)N(Cc2ccccc2C(F)(F)F)C(=NCc2ccc(OC)cc2)NC1c1ccccc1C(F)(F)F (centres undefined),-0.3,-0.6,x,x,-1.9,-1.2
CCN1CCN(c2ccc(NC(=O)c3ccc(Br)o3)cc2)CC1,10.8*,3.7*,x,1.4,3.4,1.1*
COc1ccc(N/N=C(/C#N)S(=O)(=O)c2nsc(C)c2C#N)cc1,0.8,-0.7,5.3,-0.4,1.7,0.8
CCCOc1ccc(-c2c(C(=O)N/N=C/c3ccccc3)nnn2-c2nonc2N)cc1,-0.9,-0.1,1.4,2.5,-0.4,2.4*
O=C(O)c1oc2ccc(Br)cc2c1-n1cccc1,0.0,0.2,3.1,7.0*,1.4,-0.7
Nc1cccc(N=[N+]([O-])c2cccc(N)c2)c1,11.3*,0.8,x,0.5,-0.2,-0.4
COc1ccc(NC(=O)c2cc(CC(C)C)on2)cc1OC,7.4,0.5,0.1,1.0,0.1,-0.2
Cc1ccc(C)c(N(C(=O)c2csnn2)C(C(=O)NC2CCCCC2)c2cccnc2)c1 (centres undefined),-1.6,0.1,3.6,4.4*,1.8,-1.1
COc1ccc(C(C(=O)NC(C)(C)C)N(C(=O)CCC(=O)Nc2cc(C)on2)c2ccc(C)c(C)c2)cc1 (centres undefined),-2.7,-0.5,-0.8,-0.3,-3.5,-1.6
O=C(c1cc2cc(Br)ccc2[nH]1)N1CCc2ccccc21,3.8,0.2,x,0.8,3.6,0.9
Cc1ccc2nc(SCC(=O)Nc3ccc(C)c([N+](=O)[O-])c3)[nH]c2c1,-1.0,-0.5,86.2*,0.1,-0.5,0.1
Cc1ccc(NC(=O)c2cc3c(=O)oc4ccc(C)cc4c3s2)nc1,x,x,-0.6,x,x,x
Oc1ccc(C[C@H]2CNC(=S)N2CC2CCCN2C[C@H](Cc2ccc(O)cc2)N2C[C@H](Cc3ccccc3)N(CC3CCCCCC3)C2=S)cc1 (some centres undefined),-0.6,0.2,x,-0.7,-2.6,-1.2
O=c1c2[nH]c3ccccc3c2ncn1CCN1CCCCC1,2.2,0.2,71.6*,-0.9,-1.0,-0.5
O=S(=O)(NNc1ncc(C(F)(F)F)cc1Cl)c1ccccc1,1.5,-1.2,68.8*,0.5,1.9,-0.9
C/C(=N/Nc1ccnc2cc(Cl)ccc12)c1ccc(O)cc1,-1.3,-0.4,55.9*,-0.4,1.8,-1.3
CCOc1ccc(N(CC(=O)Nc2c(C)n(C)n(-c3ccccc3)c2=O)S(=O)(=O)c2cccs2)cc1,-1.4,-1.0,x,x,0.5,-0.9
O=c1n(Cc2ccccc2)c(O)c2n1Cc1ccccc1N=C2c1ccccc1,2.2,-0.5,x,x,2.8,-1.2
COC(=O)Cc1ccc(NC(=O)c2ccc(Br)o2)cc1,11.7*,0.3,-1.2,-0.3,3.2,-1.2
c1ccc(SCCOCCN2CCc3ccccc3C2)cc1,2.6,0.8,14.2,0.5,6.3*,-0.8
Cn1c(-c2ccccc2)cccc1=O,0.6,-0.1,6.3,1.2,1.4,1.3*
Cc1cc(NC(=O)c2cccc(Br)c2)n[nH]1,4.5,0.4,72.7*,0.6,0.8,-0.9
Cc1nc2ccc(NC(=O)c3ccco3)cc2nc1C,-0.4,0.0,9.9,0.4,-1.8,-1.8
SMILES,hgDAF12 agonist,DAX1 inh-1,AHR activator,DAX1 inh-2,hcDAF12 agonist,ssDAF12 agonist
CCC1CCCCN1C(=O)c1ccc(OC2CCN(C(=O)CCOC)CC2)cc1 (centres undefined),-1.1,-0.3,2.2,0.0,-2.0,-1.1
CCN1CCN(C(=O)c2ccc3c(Cl)c4c(nc3c2)CCCC4)CC1,3.9,1.2,18.8,0.2,0.3,-0.4
CC/C(=N/NC(=O)c1ccc(Br)o1)c1ccc(Cl)cc1,11.6*,0.7,10.3,0.7,2.1,-1.4
COc1cc(/C=C/C(=O)NCc2ccccn2)cc(OC)c1OC,-0.1,0.2,11.6,0.0,-0.1,-1.3
CC1CCc2c(sc3ncn(CC(=O)N=Nc4c(O)[nH]c5ccccc45)c(=O)c23)C1 (centres undefined),3.3,-0.1,6.8,4.6*,3.5,0.0
Cc1ccc(-c2nc3ncccc3o2)cc1NC(=O)c1ccc2c(c1)OCO2,2.6,-0.9,x,0.4,0.1,-1.1
Cc1ccc2c(c1)NC(=O)C(CC(=O)NC1CCCCC1C)O2 (centres undefined),-0.6,0.0,-0.5,4.8*,-0.1,-1.7
CCCCN(C(=O)CSc1cc(C)c2ccc(OC)cc2n1)c1c(N)n(Cc2ccccc2)c(=O)[nH]c1=O,-3.6,-0.3,4.3,-0.3,1.7,4.8*
COc1cccc(-c2nn(C)c3sc(C(=O)N4CCOCC4)cc23)c1,-1.6,-0.6,58.4*,1.1,-3.1,-1.6
CCc1cccc2c(C(=O)CN3C(=O)NC(C)(c4cccc5ccccc45)C3=O)c[nH]c12 (centres undefined),-4.3,-1.3,5.7,-1.0,2.2,-0.8
O=C1c2ccccc2NC2(CCCC2)N1N=C1CCCC1,7.0,1.0,7.8,2.8,3.6,-1.4
Cc1cccc(NC(=S)N=Nc2c(O)n(CN3CCOCC3)c3ccccc23)c1C,-7.2,-2.2,54.5*,-1.7,-0.5,-2.2
Cc1cc(Nc2ncc(Cl)cc2Cl)n[nH]1,5.7,0.1,54.4*,-0.7,-1.6,-0.7
CCN(CC)CCNC1=NCCn2c1cc1cc(OC)ccc12,5.5,0.1,57.9*,1.2,-0.3,-0.8
CCOC(=O)c1cc(C#N)c(SCC(N)=O)[nH]c1=O,1.7,0.2,-0.9,4.5*,0.5,-1.5
O=[N+]([O-])CC(=Nc1ccc(Cl)cc1)N/N=C\c1oc(O)c2ccccc12,6.1,0.6,95.0*,1.8,2.2,-0.3
O=C(c1ccco1)N1CCN(C2CN(C3CCCC3)S(=O)(=O)C2)CC1 (centres undefined),-1.9,-0.1,x,x,-0.6,-0.5
CNC(C)C#Cc1ccc2c(=O)c3cc(C)c(C)cc3oc2c1 (centres undefined),11.4*,1.1,9.8,-2.3,3.2,-0.2
Cn1c(=O)c2cc3c(nc2n(C)c1=O)CC(c1ccccc1)CC3=O (centres undefined),0.8,-0.4,59.5*,3.8,3.2,0.7
Fc1cccc(Cc2c(-c3cccc(Cl)c3)nc3c4ccccc4ccn23)c1,1.7,1.3,x,x,4.6,0.4
CCc1ccc([C@@H]2CC(=O)[C@@H]3CN(S(=O)(=O)c4ccccc4C)[C@H](c4ccc(Cl)cc4)C[C@@H]3N2S(=O)(=O)c2ccc(C)cc2)cc1,6.0,0.7,x,x,0.2,-0.5
Cc1ccc(C(=O)COc2nc(C)cc(C)c2C#N)cc1,2.2,-0.9,45.9,0.6,3.0,-0.9
Cc1ccc(-c2csc(=Nc3cccnc3)n2CCCn2ccnc2)cc1C,-1.0,-1.5,31.0,-2.6,-7.2,-2.9
